The structures appear in SMILES notation. Out of some 640,000 compounds screened, about 9,300 (1.5%) were called active. No stated cut-off is given here; in the data, active means inhibition above about 32%; inactive means the rest. The list comes from a sample in which actives are over-represented; it also holds similar structures and randomly drawn compounds.

The test is described as follows: TEAD-YAP interaction inhibition, primary screen, TEAD-YAP interaction inhibitor project, luminescence, HEK-TIYL cells (AID 1259422).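 Further: 0% = median of test compound wells and 100% = reference inhibitor wells.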 The conditions noted are these: TEAD-Gal4/YAP UAS-luciferase luminescence, at 9.12 µM, hits give high values.
In the case of `Cc1ccc(C2C=C(c3ccc(C(C)C)cc3)Nc3nnnn32)cc1` (centres undefined), the inhibition was -3.93% (inactive). With `Cc1ccc2[nH]c3c(c2c1)CCCC3NC=O` (centres undefined) the figure was 5.42% (inactive); with `C=CCOc1ccc(/C=C2\SC(=S)N(CCC(=O)O)C2=O)cc1`, 50.1% (active); with `Cn1c2ccccc2n2cc(-c3ccc([N+](=O)[O-])cc3)nc12`, -27.1% (inactive).

For `CCOc1ccccc1OCC(=O)Nc1ccc(C(=O)O)cc1`, the inhibition was 4.66% (inactive). With `CCOC(=O)c1c(/N=C/c2cccc(OC)c2OC)sc2c1CCN(CC)C2` the figure was 4.12% (inactive); with `FC(F)(F)c1ccc(Cn2cnc3c(NCc4nc5ccccc5[nH]4)nc(Cl)nc32)cc1`, -2.85% (inactive). Under `Cc1cc(C(=O)COC(=O)C(CC(C)C)NC(N)=O)c(C)n1Cc1cccs1` (centres undefined) stands 66.1% (active). Under `Cc1ccc(C2SCC(=O)N2c2ccccc2)cc1` (centres undefined) stands -20.1% (inactive). Take `CCc1cc2c(=O)c(-c3ccc4c(c3)OCCCO4)coc2cc1OC(=O)N1CCOCC1`: the inhibition is -8.61% (inactive). With `COCCCNC(=O)/C(C#N)=C/c1ccc(-c2cccc(Cl)c2Cl)o1` the figure was 1.01% (inactive).

Take `c1ccc(Cn2cc(-c3cnn4c(NCCCN5CCOCC5)ccnc34)cn2)cc1`: the inhibition was -1.52% (inactive). For `CC(C)CC(C(=O)N1CCOCCN(C(=O)C(CC(C)C)N2C(=O)c3ccccc3C2=O)CCOCC1)N1C(=O)c2ccccc2C1=O` (centres undefined), the inhibition was -2.73% (inactive). Consider `O=C(NCc1ccccc1)c1csc(Nc2ccc(N3CCOCC3)cc2)n1`, for which the inhibition was 35% (active). For `CCc1cccc2sc(N(Cc3ccccn3)C(=O)CSCc3ccccc3)nc12`, the inhibition is 2.11% (inactive). As to `COc1ccc(-c2cn3cc(C(=O)O)ccc3n2)cc1`, the inhibition was 15.8% (inactive). With `CCCCNc1ncnc2c1[nH]c1ccc(F)cc12` the figure was 42.6% (active). With `CC(=O)c1ccc(OCC(=O)Nc2c(F)c(F)cc(F)c2F)cc1`, the inhibition was -0.14% (inactive). Under `COc1ccc(/C=C2\Oc3cc(OC(=O)C4CC4)cc(C)c3C2=O)c(OC)c1OC` stands -17.3% (inactive). Consider `Cc1cc2c(cc1C)NC(c1cccc3ccccc13)C1=C(CC(C)(C)CC1=O)N2` (centres undefined), for which the inhibition was -9.75% (inactive). Take `COCCNc1cc(-c2ccc(F)cc2)nc(C)n1`: the inhibition was -31.9% (inactive). Turning to `Fc1ccccc1-c1nc(NCC2CCCO2)c2ccccc2n1` (centres undefined), the inhibition was 25.9% (inactive). With `O=C(COC(=O)CSCc1c[nH]c(=O)[nH]c1=O)Nc1nc(-c2ccccc2)cs1` the figure was -38% (inactive); with `COc1cc(OC)c(-n2c(C)cc(/C=C3/C(=N)N4C=CSC4=NC3=O)c2C)cc1Cl`, -0.88% (inactive); with `COC(=O)C1=CN(Cc2ccc(F)cc2)C=C(C(=O)OC)C1c1ccc(C)s1`, 3.1% (inactive). Under `CC(C#N)OC(=O)c1ccc(N2CC(O)=C(c3nc4ccccc4s3)C2=N)cc1` (centres undefined) stands 5.73% (inactive); under `COc1ccc(CNCc2cc(-c3ccccc3)cn3nnnc23)cc1`, 16% (inactive); under `CC(Oc1cccc2cccnc12)C(=O)NNC(=S)NC(=O)c1cc2ccccc2oc1=O` (centres undefined), 3.86% (inactive).

Regarding `CC(=O)c1cccc(-c2ccc(C(=O)NCCN3CCOCC3)s2)c1`, the inhibition is -17.5% (inactive). With `O=C(OC1CCS(=O)(=O)C1)c1ccccc1` (centres undefined) the figure was -9.29% (inactive); with `O=C(c1cc(COc2ccc(F)cc2Cl)on1)N1C[C@@H]2CCC[C@H]1C2`, -37.5% (inactive). Under `O=C(NC1(c2ccc3c(c2)OCO3)CCCC1)c1cscn1` stands 5.97% (inactive); under `O=C(CCc1nnc(-c2ccccc2)o1)NCCc1ccccc1Cl`, -37.1% (inactive); under `Cc1ccc2c(c1)CN(CCC(=O)NCC(C)(C)CO)CC(C)O2` (centres undefined), 5.33% (inactive). Under `O=C(c1cc(-c2ccccc2Cl)on1)N1CCCCC1` stands 0.6% (inactive); under `COc1ccc(C(C)=O)c(OC(=O)Cc2cc(OC)c(OC)c(OC)c2)c1`, 12.9% (inactive). Take `CCCN1CC=C2C(C1)C(c1cccc(C(F)(F)F)c1)C(C#N)=C(N)C2(C#N)C#N` (centres undefined): the inhibition is -14.9% (inactive). With `COC(=O)c1sc(NC(=O)C2(C)CC2(Cl)Cl)c(C#N)c1C` (centres undefined) the figure was 38.3% (active). Under `CCN=C1SC(CC(=O)Nc2ccccc2SC)C(=O)N1CC` (centres undefined) stands -3.27% (inactive); under `COc1cccc(/C=N/N2CCN(Cc3ccc(C)cc3)CC2)c1`, -0.53% (inactive); under `Cc1ncsc1C(=O)N1CCC(c2c(S(C)(=O)=O)cnc3ncnn23)CC1`, 11.5% (inactive). Under `COc1ccccc1Nc1nc(-c2cc3cccc(OC)c3oc2=O)cs1` stands 58% (active); under `CNC(=O)c1ccccc1Nc1cc(Nc2ccc(N3CCOCC3)cc2OC)ncc1F`, 6.22% (inactive). On to `COc1cccc(C2(NC(=O)CN3C(=O)NC4C3N(C)C(=O)N4C)CCCC2)c1` (centres undefined), for which the inhibition was 4.87% (inactive). Under `COc1cc(C(=O)Nc2ccc(C(C)=O)cc2)c2ccccc2n1` stands 47.1% (active); under `O=C1OC(c2ccccc2Cl)=N/C1=C\c1ccco1`, 4.9% (inactive). With `Nc1c(C(=O)Nc2cccc(C(=O)O)c2)sc2nc3c(cc12)CCCCC3` the figure was -17.2% (inactive).

As for `CCOC(=O)Cn1c(=O)c2c(nc3n2CC(C)CN3c2ccccc2C)n(C)c1=O` (centres undefined), the inhibition is 2.64% (inactive). With `CCC(/C=C1\Sc2ccc(-c3ccccc3)cc2N1CC)=C\c1sc2ccc3ccccc3c2[n+]1CC` the figure was 21.8% (inactive).

Regarding `Oc1c(C(c2cccnc2)N2CCOCC2)ccc2cccnc12` (centres undefined), the inhibition is 29% (inactive). Take `CCCOCCOC(=O)c1[nH]c2c(c1C)C(=O)CC(c1ccc(OC)cc1)C2` (centres undefined): the inhibition was -2.72% (inactive). Under `O=C(NCCc1ccccc1)C(=O)Nc1ccccc1F` stands -44.1% (inactive); under `CCn1c(N=Nc2c(O)[nH]c3ccccc23)nc2c1c(=O)n(C)c(=O)n2C`, 6.12% (inactive); under `O=C(O)CCCCCN1C(=O)/C(=C/c2ccc3c(c2)OCO3)SC1=S`, 43.9% (active). As for `COc1cccc(C(=O)NC(c2cccc([N+](=O)[O-])c2)c2cc(Cl)c3cccnc3c2O)c1` (centres undefined), the inhibition is 7.94% (inactive). With `CSc1nnc2c(n1)OC(c1ccc(N(C)C)cc1)Nc1ccc(Br)cc1-2` (centres undefined) the figure was -2.24% (inactive); with `CC(=O)Nc1ccc2nc3c(cc2c1)[nH]c1ccccc13`, 32.4% (active). Under `CC(=O)Nc1ccc(Nc2nc(Nc3ccc(-n4ccnc4)cc3)nc3c2ncn3-c2ccsc2)cc1` stands 24.8% (inactive); under `Cc1cnc(Nc2ccc(N3CCOCC3)cc2)nc1Nc1ccccc1-c1ncn[nH]1`, 68.8% (active); under `CCN(CC)CCCNC(=O)c1ccc(Cn2c(=S)[nH]c3cc4c(cc3c2=O)OCO4)cc1`, -11.4% (inactive). For the molecule `O=C(COC(=O)c1cc2ccccc2oc1=O)c1ccc(I)cc1`, the inhibition was 3.37% (inactive). With `COc1ccc(Nc2c(C#N)cnc3ccccc23)cc1Cl` the figure was 49.7% (active); with `CN1CCN(c2ccc(NC(=O)c3cc(Br)cc(Br)c3O)cc2Cl)CC1`, 68% (active). Consider `O=C1c2ccccc2S(=O)(=O)N1c1ccc(Cl)cc1Cl`, for which the inhibition is 6.48% (inactive). With `COc1ccccc1C1N=C(c2cccs2)CC(c2ccccc2O)N1` (centres undefined) the figure was -31.6% (inactive). Consider `CCOc1ccc(O)c(/C=N/NC(=O)CNc2ccc3ccccc3c2)c1`, for which the inhibition was -7.17% (inactive). With `COc1cc(Nc2nc(NCc3cccnc3)nc3c2ncn3-c2ccsc2)cc(OC)c1OC` the figure was 0.91% (inactive); with `COc1ccc(NC(=O)Cc2c[nH]c3ccccc23)cc1Cl`, 4.42% (inactive). Under `CC1CCN(C2=C(NC3CCCC3)C(=O)c3ccccc3C2=O)CC1` stands 51.5% (active). Under `CCOC(=O)c1ccc(NC(=O)N2CCN(c3nc(-c4ccccc4)cs3)CC2)cc1` stands -7.79% (inactive); under `Cc1cc(Nc2ccc3c(c2)OCO3)nc(Nc2cccc(N(C)C)c2)n1`, 2.34% (inactive). With `O=C(Nc1sc2c(c1C(=O)O)CCCC2)c1cc2ccccc2o1`, the inhibition is 50.1% (active).

As to `Cc1cnc(-c2c(C)noc2C)nc1Nc1ccc(N2CCOCC2)cc1`, the inhibition is -11.4% (inactive). Under `C=CCn1c(=S)[nH]c2sc3c(c2c1=O)CCCCC3` stands 8.8% (inactive). With `COCCNC(=O)c1ccc2c(c1)N=C(C)c1cc(Br)ccc1S2` the figure was 52.5% (active). With `Cc1cncn(CC(=O)NCCc2csc(-c3ccccc3)n2)c1=O` the figure was -3.04% (inactive); with `O=C(COc1ccc(Cl)c(Cl)c1)NC(Cc1ccccc1)C(=O)O` (centres undefined), 9.8% (inactive). With `CN(CCO)c1ccc(/C=N/Nc2nncc3ccccc23)cc1`, the inhibition was 76.3% (active). Under `O=C(CSCc1cc2cccc3c2n(c1=O)CCC3)NCc1ccncc1` stands 8.05% (inactive); under `Cc1cccc(Cc2nnc(CCC(=O)N3CCN(C)C[C@@H]3c3ccccc3)o2)c1`, -0.78% (inactive). Regarding `CN1CCN(C(=O)c2ccc(-c3ccc(C(=O)NCCOc4ccccc4)s3)cc2)CC1`, the inhibition was -10.2% (inactive). With `Cc1nnc(NS(=O)(=O)c2ccc([N+](=O)[O-])cc2)s1` the figure was -10.9% (inactive); with `CCC(Oc1ccccc1)C(=O)NC(C)C` (centres undefined), 12.4% (inactive). With `FC(F)(F)c1cccc(Nc2ccc(Br)cn2)c1` the figure was 9.99% (inactive); with `O=C(NCCN1CCCCC1CO)c1ccc(OC2CCN(C(=O)C3CC3)CC2)cc1` (centres undefined), 1.44% (inactive). Under `Cc1nc(NC(=O)c2ccc3c(c2)CCCC3)sc1C` stands 53.4% (active).

For `CC(=O)Oc1ccc(C(=O)N(C(=O)c2ccc(OC(C)=O)cc2)c2cc(C)ccn2)cc1`, the inhibition was 47.4% (active). With `COc1cccc2c(=O)n(CC(=O)NCc3ccccc3)ccc12` the figure was 38.8% (active); with `OC1(c2cccnc2)CCN(Cc2nc(N3CCOCC3)c3cc(Cl)ccc3n2)CC1`, -1.26% (inactive); with `CCN(CC)C(=O)c1sc(NC(=O)c2c(-c3ccccc3)noc2C)c(C(=O)OC(C)C)c1C`, 2.03% (inactive). Under `CCN(CC)C(=O)c1cc2cc3ccc(OC)cc3nc2o1` stands 58% (active). Under `O=C1N[C@H](Cc2ccc(O)cc2)C(=O)N2CCN(C(=O)Oc3ccc(Cl)cc3)C[C@H]12` stands -0.03% (inactive); under `Cc1cc(-c2nc3cc(N)ccc3o2)ccc1Br`, 1.99% (inactive); under `O=[N+]([O-])c1ccccc1Oc1cccc2cccnc12`, -9.26% (inactive).

The record behind these values is PubChem BioAssay AID1259422 (The Scripps Research Institute Molecular Screening Center, 2018).
